Experimental data: PubChem BioAssay AID1159580 (chemical genetic matrix, 2015)
The whole screen tested about 5,500 compounds, of which about 2,000 (36%) were called active. Inconclusive results (about 18%) are left out. Rule as the data show it: active = normalized growth mostly below about 0.91 (no sharp cut-off); inconclusive = no clear call, values can overlap the other calls; inactive = mostly above about 0.92. The list shows a part of the results.

Assay: chemical genetic growth profiling, strain panel (AID 1159580);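 also: tested at 20 µM; growth read once vehicle control cultures reached saturation at 30 °C; 1 = growth at the plate median or of vehicle wells; lower values mean less growth of the strain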
Settings: growth OD

Measured: normalized growth

CC(=O)OCC(=O)[C@@]1(O)CCC2C3C[C@H](C)C4=CC(=O)C=CC4(C)C3[C@@H](O)CC21C (some centres not stated)
inactive: S. cerevisiae deletion strains, locus YJR075W, strain HOC1, hits give low values 1.01 | S. cerevisiae deletion strains, locus YKL009W, strain mrt4, hits give low values 1.01 | S. cerevisiae deletion strains, locus YKL068W, hits give low values 1.02 | S. cerevisiae deletion strains, locus YKL085W, strain MDH1 (second series), hits give low values 0.995 | S. cerevisiae deletion strains, locus YKL085W, strain MDH1, hits give low values 0.995 | S. cerevisiae deletion strains, locus YKL160W, strain elf1, hits give low values 1.03 | S. cerevisiae deletion strains, locus YKL190W, strain CNB1, hits give low values 1 | S. cerevisiae deletion strains, locus YKR001C, strain vps1, hits give low values 0.997 | S. cerevisiae deletion strains, locus YKR026C, strain gcn3, hits give low values 1.01 | S. cerevisiae deletion strains, locus YKR091W, strain srl3, hits give low values 1.01 | S. cerevisiae deletion strains, locus YLL001W, strain dnm1, hits give low values 0.999 | S. cerevisiae deletion strains, locus YLL026W, hits give low values 1.01 | S. cerevisiae deletion strains, locus YLL041C, strain sdh2, hits give low values 1.01 | S. cerevisiae deletion strains, locus YLR027C, strain aat2, hits give low values 1.01 | S. cerevisiae deletion strains, locus YLR039C, strain RIC1, hits give low values 1.02 | S. cerevisiae deletion strains, locus YLR058C, strain SHM2, hits give low values 1.01 | S. cerevisiae deletion strains, locus YLR102C, strain apc9, hits give low values 1.01 | S. cerevisiae deletion strains, locus YLR113W, strain HOG1, hits give low values 1.02 | S. cerevisiae deletion strains, locus YLR221C, strain rsa3, hits give low values 0.997 | S. cerevisiae deletion strains, locus YLR258W, strain gsy2, hits give low values 1.03 | S. cerevisiae deletion strains, locus YLR262C, strain YPT6 (second series), hits give low values 1.03 | S. cerevisiae deletion strains, locus YLR262C, strain YPT6, hits give low values 1.01 | S. cerevisiae deletion strains, locus YLR268W, strain sec22, hits give low values 0.987 | S. cerevisiae deletion strains, locus YLR320W, strain mms22, hits give low values 1.01 | S. cerevisiae deletion strains, locus YLR330W, strain CHS5, hits give low values 1.01 | S. cerevisiae deletion strains, locus YLR342W, strain FKS1 (second series), hits give low values 1.03 | S. cerevisiae deletion strains, locus YLR342W, strain FKS1, hits give low values 1.02 | S. cerevisiae deletion strains, locus YLR357W, strain rsc2, hits give low values 1.03 | S. cerevisiae deletion strains, locus YLR370C, strain arc18, hits give low values 1.01 | S. cerevisiae deletion strains, locus YLR371W, strain rom2, hits give low values 1 | S. cerevisiae deletion strains, locus YLR384C, strain iki3, hits give low values 0.999 | S. cerevisiae deletion strains, locus YLR418C, strain cdc73, hits give low values 0.974 | S. cerevisiae deletion strains, locus YML016C, strain PPZ1, hits give low values 1 | S. cerevisiae deletion strains, locus YML032C, strain rad52, hits give low values 1.02 | S. cerevisiae deletion strains, locus YML120C, strain ndi1, hits give low values 1.02 | S. cerevisiae deletion strains, locus YML124C, strain tub3, hits give low values 1 | S. cerevisiae deletion strains, locus YMR058W, strain fet3, hits give low values 1.02 | S. cerevisiae deletion strains, locus YMR078C, strain ctf18, hits give low values 1 | S. cerevisiae deletion strains, locus YMR125W, strain sto1, hits give low values 1.04 | S. cerevisiae deletion strains, locus YMR129W, hits give low values 1.01 | S. cerevisiae deletion strains, locus YMR205C, strain PFK2, hits give low values 1.02 | S. cerevisiae deletion strains, locus YMR223W, strain ubp8, hits give low values 1.01 | S. cerevisiae deletion strains, locus YMR231W, strain pep5, hits give low values 1.02 | S. cerevisiae deletion strains, locus YMR263W, strain SAP30, hits give low values 1 | S. cerevisiae deletion strains, locus YMR307W, strain GAS1, hits give low values 1.03 | S. cerevisiae deletion strains, locus YNL067W, strain RPL9B, hits give low values 0.996 | S. cerevisiae deletion strains, locus YNL071W, strain lat1, hits give low values 1.01 | S. cerevisiae deletion strains, locus YNL128W, strain TEP1, hits give low values 1.01 | S. cerevisiae deletion strains, locus YNL153C, strain GIM3, hits give low values 0.998 | S. cerevisiae deletion strains, locus YNL183C, strain NPR1, hits give low values 0.962 | S. cerevisiae deletion strains, locus YNL209W, strain ssb2, hits give low values 1 | S. cerevisiae deletion strains, locus YNL233W, strain BNI4, hits give low values 1.01 | S. cerevisiae deletion strains, locus YNL248C, strain rpa49, hits give low values 1.02 | S. cerevisiae deletion strains, locus YNL250W, strain rad50, hits give low values 1 | S. cerevisiae deletion strains, locus YNL271C, strain bni1, hits give low values 1 | S. cerevisiae deletion strains, locus YNL298W, strain CLA4, hits give low values 1.01 | S. cerevisiae deletion strains, locus YNL307C, strain MCK1, hits give low values 1.01 | S. cerevisiae deletion strains, locus YNL322C, strain KRE1 (second series), hits give low values 1 | S. cerevisiae deletion strains, locus YNL322C, strain KRE1, hits give low values 1 | S. cerevisiae deletion strains, locus YNR049C, strain mso1, hits give low values 1.02 | S. cerevisiae deletion strains, locus YNR052C, strain pop2, hits give low values 1 | S. cerevisiae deletion strains, locus YOL006C, strain TOP1, hits give low values 1.01 | S. cerevisiae deletion strains, locus YOL012C, strain htz1 1.08 | S. cerevisiae deletion strains, locus YOL147C, strain pex11, hits give low values 1 | S. cerevisiae deletion strains, locus YOR001W, strain rrp6, hits give low values 0.988 | S. cerevisiae deletion strains, locus YOR061W, strain CKA2, hits give low values 1 | S. cerevisiae deletion strains, locus YOR069W, strain VPS5, hits give low values 1.01 | S. cerevisiae deletion strains, locus YOR070C, strain gyp1, hits give low values 1.02 | S. cerevisiae deletion strains, locus YOR080W, strain dia2, hits give low values 1.06 | S. cerevisiae deletion strains, locus YOR083W, strain WHI5, hits give low values 1.02 | S. cerevisiae deletion strains, locus YOR106W, strain vam3, hits give low values 1.01 | S. cerevisiae deletion strains, locus YOR136W, strain idh2, hits give low values 1.01 | S. cerevisiae deletion strains, locus YOR144C, strain elg1, hits give low values 1.01 | S. cerevisiae deletion strains, locus YOR184W, strain ser1, hits give low values 1.01 | S. cerevisiae deletion strains, locus YOR231W, strain MKK1, hits give low values 1.02 | S. cerevisiae deletion strains, locus YOR265W, strain rbl2, hits give low values 1.01 | S. cerevisiae deletion strains, locus YOR270C, strain vph1, hits give low values 0.982 | S. cerevisiae deletion strains, locus YOR290C, strain snf2, hits give low values 1.03 | S. cerevisiae deletion strains, locus YOR316C, strain cot1, hits give low values 1 | S. cerevisiae deletion strains, locus YPL051W, strain arl3, hits give low values 1.03 | S. cerevisiae deletion strains, locus YPL055C, strain LGE1, hits give low values 0.999 | S. cerevisiae deletion strains, locus YPL078C, strain atp4, hits give low values 1.03 | S. cerevisiae deletion strains, locus YPL106C, strain sse1, hits give low values 1.04 | S. cerevisiae deletion strains, locus YPL240C, strain hsp82, hits give low values 0.994 | S. cerevisiae deletion strains, locus YPL241C, strain CIN2, hits give low values 1.01 | S. cerevisiae deletion strains, locus YPL256C, strain CLN2, hits give low values 1.01 | S. cerevisiae deletion strains, locus YPR119W, strain clb2, hits give low values 1.01 | S. cerevisiae deletion strains, locus YPR141C, strain kar3, hits give low values 1.01 | S. cerevisiae deletion strains, locus YPR163C, strain tif3, hits give low values 1.01 | S. cerevisiae deletion strains, locus YPR167C, strain met16, hits give low values 0.995 | S. cerevisiae deletion strains, strain wtn01, hits give low values 1.01 | S. cerevisiae strains, strain wild type, hits give low values 1
